PostGolgi yeast: growth inhibition of a yeast mutant, post-Golgi transport screen. inhibition, % at 10 µM. post-Golgi transport phenotypic cell assay. 98,000 compounds, 0.9% hits;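 note: yeast cells grown in 1536-well plates; yeast grown about 18 h at 30C before absorbance read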
S1P2 ag: S1P2 (human) receptor agonism; O95136; S1P2-expressing cell line, agonist reporter read-out; activation, % at 4.5 µM; 97,000 compounds, 0.46% hits; in the data active = activation above about 16%;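 note: 0% = vehicle low control and 100% = maximal reference agonist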
GALR2 antag: antagonists of human galanin receptor 2 (GALR2); O43603; GALR2-expressing cells, antagonist mode; inhibition, % at 4 µM; 140,000 compounds, 0.39% hits; AID 828; in the data active = inhibition above about 27%;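 note: cells stimulated with galanin 1-16 at roughly its EC80; 0% = agonist challenge control and 100% = basal control without agonist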
Target sequence (O43603 whole entry, looked up): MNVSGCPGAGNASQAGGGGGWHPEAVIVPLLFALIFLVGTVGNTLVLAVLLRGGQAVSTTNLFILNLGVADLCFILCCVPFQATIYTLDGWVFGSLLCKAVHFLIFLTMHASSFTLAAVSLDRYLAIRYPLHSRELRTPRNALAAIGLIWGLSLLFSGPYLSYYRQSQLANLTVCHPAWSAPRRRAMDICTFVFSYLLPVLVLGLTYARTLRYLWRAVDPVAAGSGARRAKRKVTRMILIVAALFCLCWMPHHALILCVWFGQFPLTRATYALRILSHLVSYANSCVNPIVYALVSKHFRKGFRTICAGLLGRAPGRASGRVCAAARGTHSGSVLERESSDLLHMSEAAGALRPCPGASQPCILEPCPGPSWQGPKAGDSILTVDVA
GALR2 ag: agonists of human galanin receptor 2 (GALR2) | O43603 | GALR2-expressing cells, agonist activation read-out | activation, % (test concentration not listed) | 140,000 compounds, 0.48% hits | AID 803; in the data active = activation above about 5%, passing the limit was not always enough;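 note: 0% = vehicle buffer wells and 100% = reference agonist at full effect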
PostGolgi ctrl: growth of the yeast control strain, post-Golgi counter-screen | efflux-deficient yeast background strain, growth absorbance A615, 16 h | inhibition, % at 10 µM | 98,000 compounds, 5% hits | AID 738
S1P2 blocker: S1P2 (human) receptor antagonism. 97,000 compounds, 0.21% hits. O95136. cell-based S1P2 antagonist assay, inhibition at 5 uM. inhibition, % at 5 µM; in the data active = inhibition above about 45%;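 note: CRE beta-lactamase reporter cells expressing human S1P2 stimulated with S1P; 0% = agonist at EC80 alone and 100% = agonist plus reference antagonist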
Active calls of the source: *; / = no result given. This excerpt belongs to a sample that is enriched for hits. Cut-off read from the data, not from the text of the source, unless noted: active = inhibition above about 30%; inactive = the rest.

SMILES	PostGolgi yeast	S1P2 ag	GALR2 antag	GALR2 ag	PostGolgi ctrl	S1P2 blocker
CCOP(=O)(OCC)C(NC(=O)Nc1ccc(Cl)cc1)C(=O)N(CC)CC (configuration not stated)	/	/	11	-1	/	/
COc1cccc(OC)c1-c1nn2c(-c3ccccc3Cl)nnc2s1	-3	-10	11	0	38*	-7
OCCNc1ncnc2c1c(-c1ccccc1)c(-c1ccccc1)n2Cc1ccco1	27	-2	1	0	33*	-4
CCOc1ccc(NC(=O)CN2CCN(CC(=O)Nc3ccc(Cl)c(C(F)(F)F)c3)CC2)cc1	-3	-6	-24	-1	35*	23
CCOC(=O)c1oc2ccc(CNC(C)(C)C)c(Cl)c2c1C	/	1	1	1	/	-24
C=CCn1c(-c2cccnc2Cl)nc2cc(Cl)c(Cl)cc21	-3	-8	-11	-1	36*	4
Cn1c(C(=O)N2CCN(C(=O)c3ccco3)CC2)cc2c(=O)n(C)c3ccccc3c21	-10	0	6	-2	35*	10
Cc1cc(C)nc(SCc2ccc(C(=O)N/N=C/C3CCCCC3)cc2)n1	/	/	-1	-1	/	/
CC(C)N1CC(C(=O)Nc2nc3ccccc3s2)CC1=O (configuration not stated)	2	0	5	-1	4	1
CCc1c(C)c(C#N)c2nc3ccccc3n2c1NCCN(C)C	-5	3	-14	1	42*	-31
O=C(Nc1c2ccccc2nc2ccccc12)C(Cl)(Cl)Cl	2	18*	-11	10	2	-24
Cc1cc(/C=C2/SC(=S)N(c3cccc(C(F)(F)F)c3)C2=O)c(C)n1-c1cccnc1	/	-5	35*	-3	/	82*
N=c1c2c(-c3ccccc3)c(-c3ccccc3)oc2ncn1CCCN1CCOCC1	11	-9	-33	1	7	5
CCOC(=O)N1CCN(S(=O)(=O)c2ccc(F)cc2)CC1	-9	-2	-1	-1	1	13
CCOC(=O)/C(=C\c1ccccc1)C(=O)c1cc(C(C)=O)c(Nc2ccccc2)s1	19	6	-5	0	60*	6
COc1ccnc(CSC(N)=Nc2cccc(C(F)(F)F)c2)c1	/	/	7	-1	/	/
O=C(COc1ccc2c(c1)OCO2)NC12CC3CC(CC(C3)C1)C2	-9	-3	-6	1	36*	-20
O=[N+]([O-])c1cc(-c2nc3nc4ccccc4nc3n2CCc2ccccc2)cc([N+](=O)[O-])c1	/	/	15	-2	/	/
COc1ccccc1NS(=O)(=O)c1cc([N+](=O)[O-])ccc1N/N=C/c1c(C)[nH]c2ccccc12	-7	-15	9	-5	24	69*
N=c1c(S(=O)(=O)c2ccc(Cl)cc2)cc2c(=O)n3ccccc3nc2n1CCN1CCOCC1	22	/	-1	8.3*	16	/
Cc1ccsc1/C=N/Nc1nc2ccccc2s1	/	/	8	1	/	/
COc1ccc(/C=N/N=C2\SC(CC(=O)O)C(=O)N2c2ccccc2)c(OC)c1 (configuration not stated)	/	/	-24	0	/	/
COc1ccccc1Cn1c(=O)c2ccccc2n2c(Sc3ncnc4sccc34)nnc12	11	-2	-12	-1	42*	2
Cc1nc(SCC(=O)NC(=O)NCCC(C)C)c2c(-c3cccs3)csc2n1	/	/	4	1	/	/
CCC(=O)Nc1ccc(S(=O)(=O)Nc2ncccn2)cc1	2	-4	6	-3	31*	-12
SMILES	PostGolgi yeast	S1P2 ag	GALR2 antag	GALR2 ag	PostGolgi ctrl	S1P2 blocker
CC(=O)c1cc2c(cc1NC(=O)c1cc(C)nn1-c1ccccc1)OCO2	/	/	9	15*	/	/
CCOc1ncccc1C(=O)NCC1COc2ccccc2O1 (configuration not stated)	19	3	-11	-2	15	-17
COc1cc(S(=O)(=O)NCCN2CCOCC2)c(OC)cc1Cl	-3	2	-8	-2	32*	-19
O=C(NCc1cccc(Cl)c1)c1cnn2c1NC(c1ccco1)CC2C(F)(F)F (configuration not stated)	-3	1	-13	-1	16	12
Cc1ccc(-n2c(O)c(C=NCc3ccccn3)c3ccccc3c2=O)cc1C	/	/	-5	0	/	/
CCOC(=O)c1cc(-c2ccccc2)sc1NC(=O)C(C)Sc1nnnn1C (configuration not stated)	73*	1	-7	-1	64*	-13
CC(C)(C)NC(=O)C(c1c[nH]c2ccccc12)N(C(=O)Cn1nnc(-c2ccc(F)cc2)n1)c1cccc(O)c1 (configuration not stated)	/	/	-8	0	/	/
CCN(CC)c1ccc(-c2nn3c(-c4cccnc4)nnc3s2)cc1	-14	2	-2	3	39*	10
Cc1ccccc1N(C(=O)c1cccs1)c1nc2ccccc2s1	1	-7	-4	5	35*	-17
C(=N\Nc1ncnc2sc3c(c12)CCC3)/c1cccs1	19	-8	-18	-2	34*	0
CCO/N=C(/c1nonc1N)N1CCN(c2ccc([N+](=O)[O-])cc2)CC1	15	-5	4	-1	4	-4
CCc1nc(SCCO)c2oc3ccccc3c2n1	19	2	5	-2	5	-32
CC12CCC(c3c(C(=O)O)nn(-c4ccccc4)c31)C2(C)C (configuration not stated)	2	-7	6	0	4	12
Cc1nc2sc(C(c3ccc(Cl)cc3)N3CCN(c4ccccc4F)CC3)c(O)n2n1 (configuration not stated)	2	-9	8	0	32*	16
N#CCSc1nc2cc(C(=O)N3CCC(C(N)=O)CC3)ccc2c2nc3ccccc3n12	6	37*	-8	0	10	-23
Cc1[nH]nc(-c2ccc(O)c(C)c2O)c1Oc1ccccc1	2	-5	12	-4	38*	-10
Cc1ccc(C)c(-c2nn(-c3cc(N4CCN(CCO)CC4)ccc3[N+](=O)[O-])c(=O)c3ccccc23)c1	-2	-8	-18	1	48*	3
COCC(=O)/C=C1\Sc2ccccc2N1C	-1	-6	4	-2	36*	-1
O=C(COC(=O)c1ccc(Cl)c(S(=O)(=O)N2CCc3ccccc3C2)c1)Nc1ncc(Cl)cc1Cl	/	/	6	-1	/	/
O=C(CN1CCCCC1)Nc1ccc(NC(=O)c2ccccc2Cl)cc1Cl	/	/	5	-2	/	/
CC1CCCN(C(=S)NCCc2ccccc2)C1 (configuration not stated)	0	-4	8	0	32*	-3
NC1=C([N+](=O)[O-])C(c2ccc(F)cc2)C2=C(CCCC2=O)O1 (configuration not stated)	/	/	9	-2	/	/
CCCCc1c(C)c(C#N)c2[nH]c3ccccc3n2c1=O	6	-5	-12	-1	36*	-27
O=C(COc1ccc(S(=O)(=O)NC2CCCCC2)cc1Cl)N1CCN(c2ccccc2)CC1	5	-4	-7	-1	19	1
COc1ccc(S(=O)(=O)N2CCC(C(=O)N3CCc4ccccc4C3)CC2)cc1Cl	-2	-9	5	-3	49*	16
CCNc1nc(CC)nc2c1oc1ccccc12	-12	-4	22	-2	5	-18
CCc1nccn1S(=O)(=O)c1cc(C)c(OC)cc1C	-2	16*	-3	-3	0	-6
CCCCC(=O)Nc1ccc(C(=O)Nc2ccc(S(=O)(=O)Nc3nccc(C)n3)cc2)cc1	/	/	1	-1	/	/

High-throughput results as filed in PubChem BioAssay.
